Results filed as inconclusive are left out. Active and inactive are the calls of the source.
Test: qHTS for identification of novel therapeutic agents for treatment of microphthalmiaassociated transcription factor (MiT) renal cell carcinoma (RCC) (AID 1963991)
Details: CellTiter-Glo, 48 h; for Potency: active = Z-AUC below -0.8 in all three lines; for z-score: stronger effect = lower value
Excerpt: PI: Marston Linehan Ph.D.
Urologic Oncology Branch, Center for Cancer Research (CCR)
National Cancer Institute (NCI), National Institute of Health (NIH), Bethesda, Maryland
MiT-Renal Cell Carcinoma (RCC) is characterized by genomic translocations involving microphthalmia-associated transcription factor (MiT) family members TFE3, TFEB, or MITF. MiT-RCC represents a specific subtype of sporadic RCC that is predominantly seen in young patients and can present with heterogeneous histological features making diagnosis challenging. Moreover, the disease biology of this aggressive cancer is poorly understood and there is no accepted standard of care therapy for patients with advanced disease. Tumor-derived cell lines have been established from human TFE3-RCC providing useful models for preclinical studies. TFE3-RCC tumor derived cell lines and their tissues of origin were characterized by IHC and gene expression analyses. An unbiased high-throughput drug screen was performed to identify novel therapeutic agents for treatment of MiT-RCC. Potential therapeutic candidates were validated in in vitro and in vivo preclinical studies. Mechanistic assays were conducted to confirm the on-target effects of drugs. The results of a high-throughput small molecule drug screen utilizing three TFE3-RCC tumor-derived cell lines identified five classes of agents with potential pharmacological efficacy, including inhibitors of phosphoinositide-3-kinase (PI3K) and mechanistic target of rapamycin (mTOR), and several additional agents, including the transcription inhibitor Mithramycin A. Upregulation of the cell surface marker GPNMB, a specific MiT transcriptional target, was confirmed in TFE3-RCC and evaluated as a therapeutic target using the GPNMB-targeted antibody-drug conjugate CDX-011. […] The results of the high-throughput drug screen and validation studies in TFE3-RCC tumor-derived cell lines have provided in vitro and in vivo preclinical data supporting the efficacy of the PI3K/mTOR inhibitor.
SEQUENCE No. (e.g., 1, 2, 3, etc.); […] (e.g., Cells, Incubation, Reagent, etc.); VALUE; DESCRIPTION.
1; Cells; 3 uL; white, solid-bottom Grenier assay plate.
2; Compounds; 23 nL; Kalypsis pin-tool (Wako USA).
3; Incubation; 48 hr; 37 C, 5% CO2, 95% humidity.
4; Reagent; 3 uL; CellTiter-Glo reagent (Promega).
5; Incubation; 15 min; room temperature.
6; Detection; Luminescence; ViewLux plate reader (PerkinElmer).
NOTES (numbers refer to Sequence numbers above)
1. Quantitative high-throughput screening (qHTS) of 1912 pharmacologically defined small molecule compounds was conducted on three TFE3-fusion cell lines bearing three different fusion partners (UOK109, UOK124, UOK145). Briefly, 500 cells in complete growth media were plated into white, solid-bottom, 1536-well tissue culture treated plates (Grenier Cat. 789173-F) using a Multidrop Combi cassette dispenser.
2. Twenty-three nanoliter of 1912 pharmacologically defined small molecule compounds of the NCATS Mechanism Interrogation PlatE (MIPE) version 4.0 were added to each assay plate using a Pintool Dispenser (Wako) equipped with 1536 pin head.
3. Plates were covered with stainless steel gasketed lids and incubated for 48 hours at standard cell culture conditions.
4. Viability was assessed by adding 3uL of CellTiter-Glo detection reagent (Promega).
5. Plates were covered with gasket lids and incubated for 15 minutes at room temperature.
6. Luminescence was measured on a ViewLux plate reader (PerkinElmer). Post-screen data processing used DMSO controls as 100% viability and empty wells as 0% viability and dose response curve fitting was done for all 11 concentrations for each compound.

[1] = TFE3-RCC UOK109 viability, measured here: UOK109 Z-AUC
[2] = TFE3-RCC viability, measured here: UOK124 Z-AUC
[3] = TFE3-RCC viability, measured here: UOK145 Z-AUC
Potency means the concentration at half of the fitted maximal effect.

Structure (SMILES)	Potency (TFE3-RCC UOK109 viability)	z-score [1]	z-score [2]	z-score [3]
COc1ncc(-c2ccc3nccc(-c4ccnnc4)c3c2)cc1NS(=O)(=O)c1ccc(F)cc1F	33200 nM (active)	-3.1	-1.24	-3.12
O=C1c2ccccc2-[n+]2ccc3c([nH]c4ccccc43)c21	1660 nM (active)	-1.69	-2.04	-1.7
COc1ccc(-c2nc(N3CCOCC3)c3sc(CN(C)c4ncc(C(=O)NO)cn4)cc3n2)cn1	26.4 nM (active)	-3.18	-4.67	-3.65
O=c1c(-c2ccc(O)cc2)coc2cc(O)ccc12		0.875	0.542	0.636
NC[C@@H]1O[C@@H](O[C@H]2[C@@H](O)[C@H](O[C@@H]3[C@@H](O)[C@@H](N)C[C@H](N)[C@H]3O[C@H]3O[C@H](CN)[C@@H](O)[C@@H](O)[C@H]3N)O[C@H]2CO)[C@H](N)[C@@H](O)[C@@H]1O		1.35	0.643	1.63
OC[C@H]1O[C@@H](Oc2cc(O)cc(C=Cc3ccc(O)cc3)c2)[C@H](O)[C@@H](O)[C@H]1O		0.664	0.547	1.48
NC1CCC(Nc2nc(Nc3ccc(C(=O)N4CCCCC4)cc3)c3ncn(-c4cccc(F)c4)c3n2)CC1 (configuration not stated)		0.32	0.539	0.657
CC(=Cc1ccccc1)C=C1SC(=S)N(CC(=O)O)C1=O		1.2	1.04	0.683
COc1ccc2cccc(CCNC(C)=O)c2c1		0.892	0.661	0.732
CO[C@H]1C[C@@H]2CC[C@@H](C)[C@@](O)(O2)C(=O)C(=O)N2CCCC[C@@H]2C(=O)O[C@H]([C@H](C)C[C@@H]2CC[C@H](OP(C)(C)=O)[C@H](OC)C2)CC(=O)[C@H](C)C=C(C)[C@@H](O)[C@@H](OC)C(=O)[C@H](C)C[C@H](C)C=CC=CC=C1C		0.0461	0.621	-0.765
C=C1C(=O)OC2C=C(C)CCC=C(C)CCC12 (configuration not stated)		0.459	0.643	0.399
CNC(=O)c1ccc2cc(C3(O)CCn4cncc43)ccc2c1 (configuration not stated)		0.41	0.546	0.539
OC[C@H]1O[C@@H](n2cnc3c2NC=NC[C@@H]3O)C[C@H]1O		0.518	0.532	0.196
